Results on twelve compounds are retold here after the supplement of paper PMC13380429.

The test system of this assay is Vero E6 infected with SARS-CoV-2. Description: morphology score (similarity to uninfected cells); higher = more like uninfected cells. As to conditions: 24 h.
Turning to `Cc1cc(/C=C/c2ccc3cc(N(C)C)ccc3[n+]2C)c(C)n1-c1ccccc1` [pyrvinium-pamoate] (10 µM), the morphology score is -0.0751.
As for `CC(=O)N(CC(O)CN(C(C)=O)c1c(I)c(C(=O)NCC(O)CO)c(I)c(C(=O)NCC(O)CO)c1I)c1c(I)c(C(=O)NCC(O)CO)c(I)c(C(=O)NCC(O)CO)c1I` (configuration not stated) [iodixanol] (10 µM), the morphology score was -0.0966.
For `CN(C)CC/C=C1/c2ccccc2COc2ccccc21` [doxepin] (10 µM) the value was 0.0537; for `O=C(O)c1ccccc1Nc1cc(Cl)ccc1C(=O)O` [lobenzarit] (10 µM), 0.04.
For `CCCCCCNC(=O)Nc1ccc(S(=O)(=O)Nc2ccc(CCNC[C@H](O)COc3ccc(O)cc3)cc2)cc1` (10 µM) the value was -0.167.
For `Cc1[nH]cnc1CN1CCc2c(c3ccccc3n2C)C1=O` [alosetron] (10 µM) the value was -0.0421.
Compound `N=C(N)c1ccc(-c2ccc(-c3ccc(C(=N)N)cc3)o2)cc1` [furamidine] (10 µM) yielded a morphology score of -0.436.
For the compound `Cc1ccccc1-n1c(CF)nc2ccc(N)cc2c1=O` [afloqualone] (10 µM), the morphology score was found to be 0.166.
For `CCOC(=O)c1cc(C#N)c(N2CCC(C(=O)NS(=O)(=O)Cc3ccccc3)CC2)nc1C` (10 µM) the value was 0.128; for `CCn1c(=O)[nH]c2cc(Cl)c(Cl)cc21` (10 µM), 0.171; for `C[C@@H](C1=C(CCN(C)C)Cc2ccccc21)c1ccccn1` (racemic) [dimetindene] (10 µM), 0.121.
Take `Cc1cnc(-c2cc(N3CCN(C(=O)CCS(C)(=O)=O)CC3)ncc2Cl)c(C)c1` (10 µM): the morphology score was found to be 0.241.
